Drawing on PubChem BioAssay (NCI), this text covers growth inhibition for 40 compounds.

This is part of a sample that, as a whole, favours compounds with a hit. Of some 79,000 tested, about 15% had one in any assay. Unmarked numbers belong to inactive results. Calls of active or inactive are those of the source. Cut-off read from the data, not from the text of the source: active = growth inhibition above about 70%; inactive = the rest.

A short description of one assay: NCI Yeast Anticancer Drug Screen. Data for the cln2 rad14 strain (AID 165).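 Note: 0% = growth equal to vehicle treated cultures.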 The conditions noted are these: S. cerevisiae cln2 rad14 strain, at 5.0 µM (retest, dose inferred, filed as 0.5), stronger effect = higher value. The method in brief:
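Each compound was tested on cln2 rad14 yeast. Inhibition of growth was calculated against vehicle-exposed controls.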
Turning to `O=C(N/N=C/c1ccccc1O)c1ccccc1-n1cccc1`, the growth inhibition was 32%.
Turning to `O=C1CN(CCN2CCOCC2)CC(=O)N2Cc3ccccc3CN12`, the growth inhibition was 3%.
Take `CCC[CH2][Sn]([CH2]CCC)([NH]c1ncnc2[nH]cnc12)[NH]c1ncnc2[nH]cnc12`: the growth inhibition was 30%.
As for `Oc1ccc(Br)cc1C=Nc1c(NC2CCCCC2)oc2ccc(Br)cc12`, the growth inhibition was -18%.
The same measure, in the same setting: for `Cc1cc2c(C(C)C)c(O)c(O)c3coc(/c1=c1/c(C)cc4c(C(C)C)c(=O)c(=O)c5coc1c45)c32` the value was -25%; for `O=C1c2ccccc2C(=O)N1/N=C\c1ccccc1[N+](=O)[O-]`, -5%.
Consider `O[C@H](CNCCS)[C@@H](O)CNCCS`, for which the growth inhibition was 17%.
As to `C[C@]12CC[C@H](O)CC1=CC[C@@H]1C2CC[C@]2(C)C(=O)N(N)C(=O)CC12` (some centres not stated), the growth inhibition is 2%.
Same read-out and setting: the value for `O=C(C(/C=N/C(=S)NCc1ccccc1)=C(/O)c1ccccc1)c1ccccc1` was -9%; that for `C=CC1(c2ccc(-c3ccccc3)cc2)OCCO1` was 19%; that for `C=C1CC(COc2ccc3c(C)cc(=O)oc3c2)(c2ccccc2)OC1=O` (configuration not stated) was -20%.
Turning to `CN(C)CCCNc1c2ccccc2nc2ccc([N+](=O)[O-])cc12`, the growth inhibition was 19%.
In the case of `CN1CCC(OC(=O)c2ccc3ncccc3c2)CC1`, the growth inhibition was -5%.
With `COc1ccc(/C=C2/C(=O)N(C(=O)c3ccccc3O)N=C2C)cc1OC`, the growth inhibition was 22%.
With `CC1([N+](=O)[O-])C(=O)C2(N3CCOCC3)CCCC2C1c1ccccc1` (configuration not stated), the growth inhibition was 1%.
On to `COc1ccc(C2=C(Cl)C(=O)N(c3ccc(C)cc3)C(=O)C2(Cl)Cl)cc1`, for which the growth inhibition is 1%.
For `COc1ccnc(-c2cc(OC)cc(/C(N)=N/O)n2)c1`, the growth inhibition is -5%.
On the same count and under the same terms, for `Nc1ccccc1CCc1ccccc1` the value was -1%.
On to `COC(=O)c1ccc(OCCC(=O)CCl)cc1`, for which the growth inhibition is 4%.
With `CCCCCCCCCCCCS(=O)(=O)CC(Br)C(=O)c1ccco1` (configuration not stated), the growth inhibition is 12%.
Regarding `FC(F)(F)C(F)(F)C1(F)C(F)(F)C(F)(F)C(F)(F)C(F)(F)C1(F)F`, the growth inhibition was 1%.
Turning to `O=C(O)C(O)C(O)C(O)C(O)CO.[Ag]` (configuration not stated), the growth inhibition is 99% (active).

The assay is the same for the next values; noted with them: S. cerevisiae cln2 rad14 strain, at 50.0 µM (retest, dose inferred, filed as 5.0), stronger effect = higher value.
For the compound `CCc1ccc(/C(C)=N/NC(N)=S)cc1`, the growth inhibition is 74% (active).
For the compound `CC(C)/C=C1\CCOC1=O`, the growth inhibition was 3%.
With `COc1c(C(=O)/C(=N/Nc2ccccc2)C(C)=O)c(O)c(OC)c2occc12`, the growth inhibition was 91% (active).
Consider `COc1ccc(CC/C(=N/O)c2ccccc2)cc1`, for which the growth inhibition was 74% (active).
As to `CCOC(=O)C1(C#N)C(c2ccccc2)C1(C#N)C#N` (configuration not stated), the growth inhibition was 76% (active).
On the same count and under the same terms, the value for `COc1ccc(OC)c(/C=C/NC=O)c1` was 5%.
Consider `CC(=O)Oc1ccc(-c2ccc(Br)cc2)cc1`, for which the growth inhibition is 93% (active).
Consider `COC(=O)/C(C#N)=C/c1cc(OC)c(O)cc1Br`, for which the growth inhibition is 43%.
Take `CCC(C1SC(=S)NC1=O)C1SC(=S)NC1=O` (configuration not stated): the growth inhibition is -2%.
Turning to `CCC(C)c1ccc(O)c(C(C)c2ccccc2)c1` (configuration not stated), the growth inhibition was 101% (active).
For `C/C(=N\NC(=S)N1CCN(c2ccccc2)CC1)c1nccs1`, the growth inhibition was 98% (active).
Still for that read-out and setting: the value for `COc1ccc2c(C(=O)c3ccccc3)c3[n+](cc2c1OC)CCc1cc2c(cc1-3)OCO2` was 21%; that for `Cc1cccc(C[N+](C)(C)CCCO)c1C` was 1%.
On the same count and under the same terms, the value for `c1ccc(N=C2SC3=NCCN3C2=Nc2ccccc2)cc1` was 66%; that for `Cc1ccc(SCc2ccccc2Cl)nn1` was 20%; that for `CCCc1cc(=O)oc2c3c(c4c(c12)OC(C)(C)CC4)O[C@H](C)[C@H](C)C3=O` was 98% (active).
`CC1(C)COC(c2cccc(C(O)c3ccc(Cl)cc3)c2)=N1` (configuration not stated): the growth inhibition is 99% (active).
In the case of `CCOC(=O)c1cc(NC(=O)c2cc(NC(=O)c3cc(NC(=O)c4c(-c5ccccc5)noc4C)cn3C)cn2C)cn1C`, the growth inhibition is 29%.
On the same count and under the same terms, the value for `O=C(N/N=C/c1ccccc1O)c1ccccc1-n1cccc1` was 49%; that for `O=C1CN(CCN2CCOCC2)CC(=O)N2Cc3ccccc3CN12` was 46%; that for `CCC[CH2][Sn]([CH2]CCC)([NH]c1ncnc2[nH]cnc12)[NH]c1ncnc2[nH]cnc12` was 89% (active).
As to `Oc1ccc(Br)cc1C=Nc1c(NC2CCCCC2)oc2ccc(Br)cc12`, the growth inhibition was 0%.
In the case of `Cc1cc2c(C(C)C)c(O)c(O)c3coc(/c1=c1/c(C)cc4c(C(C)C)c(=O)c(=O)c5coc1c45)c32`, the growth inhibition is 98% (active).
Same read-out and setting: for `O=C1c2ccccc2C(=O)N1/N=C\c1ccccc1[N+](=O)[O-]` the value was 32%.
As for `O[C@H](CNCCS)[C@@H](O)CNCCS`, the growth inhibition is 7%.
In the case of `C[C@]12CC[C@H](O)CC1=CC[C@@H]1C2CC[C@]2(C)C(=O)N(N)C(=O)CC12` (some centres not stated), the growth inhibition is 92% (active).
With `O=C(C(/C=N/C(=S)NCc1ccccc1)=C(/O)c1ccccc1)c1ccccc1`, the growth inhibition was 87% (active).
`C=CC1(c2ccc(-c3ccccc3)cc2)OCCO1`: the growth inhibition was 8%.
As for `C=C1CC(COc2ccc3c(C)cc(=O)oc3c2)(c2ccccc2)OC1=O` (configuration not stated), the growth inhibition was -6%.
Consider `CN(C)CCCNc1c2ccccc2nc2ccc([N+](=O)[O-])cc12`, for which the growth inhibition is 54%.
Consider `CN1CCC(OC(=O)c2ccc3ncccc3c2)CC1`, for which the growth inhibition is 2%.
With `COc1ccc(/C=C2/C(=O)N(C(=O)c3ccccc3O)N=C2C)cc1OC`, the growth inhibition is 62%.
As to `CC1([N+](=O)[O-])C(=O)C2(N3CCOCC3)CCCC2C1c1ccccc1` (configuration not stated), the growth inhibition was 40%.
Regarding `COc1ccc(C2=C(Cl)C(=O)N(c3ccc(C)cc3)C(=O)C2(Cl)Cl)cc1`, the growth inhibition is 19%.
On the same count and under the same terms, for `COc1ccnc(-c2cc(OC)cc(/C(N)=N/O)n2)c1` the value was 62%; for `Nc1ccccc1CCc1ccccc1`, 78% (active); for `COC(=O)c1ccc(OCCC(=O)CCl)cc1`, 31%.
Turning to `CCCCCCCCCCCCS(=O)(=O)CC(Br)C(=O)c1ccco1` (configuration not stated), the growth inhibition was 90% (active).
On to `FC(F)(F)C(F)(F)C1(F)C(F)(F)C(F)(F)C(F)(F)C(F)(F)C1(F)F`, for which the growth inhibition is -8%.
Regarding `O=C(O)C(O)C(O)C(O)C(O)CO.[Ag]` (configuration not stated), the growth inhibition was 98% (active).
